# Assay results: the supplement of paper PMC9694430
# Counter-ions that a name gives are not always drawn.
# How the values were obtained:
# Assay in all cases: thermal shift delta Tm vs DMSO control; higher = stronger stabilization (binding)
# Conditions in all cases: 12.5 µM; protein concentration 2 µM
# [1] = tested on: LOC_OS04G57630-cb004
# Summary of the method: (§1)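 Rice kinase domain constructs, made in E. coli and purified, were placed in 96-well plates at 2 μM in 19.5 μl of 100 mM potassium phosphate pH 7.5, 150 mM NaCl, 10% glycerol and 5 × SYPRO Orange, with compound in DMSO. A temperature ramp from 25°C to 95°C at 0.05°C/s was used for differential scanning fluorimetry. The melting temperature shift is a triplicate mean compared with DMSO-only protein, derived from Boltzmann fits.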
# [2] = tested on: LOC_OS05G07850-cb002
# Summary of the method: as §1
# [3] = tested on: LOC_OS05G16824-cb004
# Summary of the method: as §1
# [4] = tested on: LOC_OS05G28520-cb001
# Summary of the method: as §1
# [5] = tested on: LOC_OS05G30820-cb001
# Summary of the method: as §1
# [6] = tested on: LOC_OS05G43570-cb004
# Summary of the method: as §1
# [7] = tested on: LOC_OS06G16330-cb003
# Summary of the method: as §1
# [8] = tested on: T1, LOC_OS06G22820-cb001
# T1 sequence (whole entry): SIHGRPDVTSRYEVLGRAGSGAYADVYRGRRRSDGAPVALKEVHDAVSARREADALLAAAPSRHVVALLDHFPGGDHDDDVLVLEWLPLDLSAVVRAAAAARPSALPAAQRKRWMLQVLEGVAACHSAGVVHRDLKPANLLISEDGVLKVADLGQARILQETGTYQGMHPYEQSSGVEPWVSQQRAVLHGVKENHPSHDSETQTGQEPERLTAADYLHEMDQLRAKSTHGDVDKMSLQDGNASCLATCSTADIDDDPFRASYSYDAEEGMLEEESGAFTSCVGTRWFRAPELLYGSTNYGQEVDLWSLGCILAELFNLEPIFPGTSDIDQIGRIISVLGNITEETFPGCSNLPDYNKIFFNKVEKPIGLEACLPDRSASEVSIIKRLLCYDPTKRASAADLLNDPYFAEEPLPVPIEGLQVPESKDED
# Summary of the method: as §1
# [9] = tested on: LOC_OS07G06570-cb004
# Summary of the method: as §1
# [10] = tested on: LOC_OS07G07230-cb001
# Summary of the method: as §1
# 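Further: purified Escherichia coli-expressed rice kinase domain construct.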
# Sequence of LOC_OS06G16330-cb003 (as listed by the source): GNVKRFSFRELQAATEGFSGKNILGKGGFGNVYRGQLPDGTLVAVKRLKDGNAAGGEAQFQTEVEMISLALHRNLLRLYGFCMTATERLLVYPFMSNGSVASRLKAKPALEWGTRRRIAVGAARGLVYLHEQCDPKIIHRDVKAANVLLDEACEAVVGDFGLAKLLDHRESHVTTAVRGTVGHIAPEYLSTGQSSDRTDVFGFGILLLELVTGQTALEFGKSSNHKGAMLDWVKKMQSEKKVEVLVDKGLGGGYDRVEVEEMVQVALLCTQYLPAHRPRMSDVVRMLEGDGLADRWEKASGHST
smiles,measurement,setting,value
CC(C)Nc1cc(-c2c[nH]c(C(=O)N[C@H](CO)c3cccc(Cl)c3)c2)c(Cl)cn1,thermal shift delta Tm,[1],-0.02 °C
same,thermal shift delta Tm,[2],2.27 °C
same,thermal shift delta Tm,[3],-2.75 °C
same,thermal shift delta Tm,[4],0.6 °C
same,thermal shift delta Tm,[5],0.63 °C
same,thermal shift delta Tm,[6],0.49 °C
same,thermal shift delta Tm,[7],0.62 °C
same,thermal shift delta Tm,[8],0.65 °C
same,thermal shift delta Tm,[9],1.26 °C
same,thermal shift delta Tm,[10],-0.16 °C
Cn1cc(-c2ccc(F)c(C(F)(F)F)c2)nc1C1CCN(c2ncnc3[nH]ncc23)CC1,thermal shift delta Tm,[1],0.14 °C
same,thermal shift delta Tm,[2],0.42 °C
same,thermal shift delta Tm,[3],-7.63 °C
same,thermal shift delta Tm,[4],0.22 °C
same,thermal shift delta Tm,[5],0.54 °C
same,thermal shift delta Tm,[6],0.45 °C
same,thermal shift delta Tm,[7],0.11 °C
same,thermal shift delta Tm,[8],0.36 °C
same,thermal shift delta Tm,[9],0.72 °C
same,thermal shift delta Tm,[10],0.63 °C
O=C1NC(=O)C(c2cnc3ccccn23)=C1c1cn2c3c(cc(F)cc13)CN(C(=O)N1CCCCC1)CC2,thermal shift delta Tm,[1],0.36 °C
same,thermal shift delta Tm,[2],5.85 °C
same,thermal shift delta Tm,[3],3.38 °C
same,thermal shift delta Tm,[4],1.1 °C
same,thermal shift delta Tm,[5],0.39 °C
same,thermal shift delta Tm,[6],0.48 °C
same,thermal shift delta Tm,[7],-0.6 °C
same,thermal shift delta Tm,[8],1.42 °C
same,thermal shift delta Tm,[9],2.11 °C
same,thermal shift delta Tm,[10],0.29 °C
Cc1cn(-c2cc(NC(=O)c3ccc(C)c(Nc4nccc(-c5cccnc5)n4)c3)cc(C(F)(F)F)c2)cn1 [Nilotinib (AMN-107)],thermal shift delta Tm,[1],-0.2 °C
same,thermal shift delta Tm,[2],-0.28 °C
same,thermal shift delta Tm,[3],-8.56 °C
same,thermal shift delta Tm,[4],0.53 °C
same,thermal shift delta Tm,[5],0.44 °C
same,thermal shift delta Tm,[6],0.26 °C
same,thermal shift delta Tm,[7],-0.09 °C
same,thermal shift delta Tm,[8],0.72 °C
same,thermal shift delta Tm,[9],0.96 °C
same,thermal shift delta Tm,[10],0.47 °C
O=C(O)c1ccc2c(c1)nc(Nc1cccc(Cl)c1)c1ccncc12 [Silmitasertib (CX-4945)],thermal shift delta Tm,[1],0.56 °C
same,thermal shift delta Tm,[2],8.41 °C
same,thermal shift delta Tm,[3],3.01 °C
same,thermal shift delta Tm,[4],0.57 °C
same,thermal shift delta Tm,[5],0.68 °C
same,thermal shift delta Tm,[6],0.46 °C
same,thermal shift delta Tm,[7],3.05 °C
same,thermal shift delta Tm,[8],0.65 °C
same,thermal shift delta Tm,[9],1.59 °C
same,thermal shift delta Tm,[10],0.82 °C
COc1cc2ccc(=O)oc2cc1O [Scopoletin],thermal shift delta Tm,[1],-0.06 °C
same,thermal shift delta Tm,[2],0.76 °C
same,thermal shift delta Tm,[3],2.23 °C
same,thermal shift delta Tm,[4],-0.1 °C
same,thermal shift delta Tm,[5],0.06 °C
same,thermal shift delta Tm,[6],-0.08 °C
same,thermal shift delta Tm,[7],-0.43 °C
same,thermal shift delta Tm,[8],0.22 °C
same,thermal shift delta Tm,[9],1.13 °C
same,thermal shift delta Tm,[10],0.87 °C
CN(C)Cc1cccc(N/C(=C2\C(=O)Nc3cc(C(N)=O)ccc32)c2ccccc2)c1,thermal shift delta Tm,[1],0.27 °C
same,thermal shift delta Tm,[2],5.34 °C
same,thermal shift delta Tm,[3],2.95 °C
same,thermal shift delta Tm,[4],0.22 °C
same,thermal shift delta Tm,[5],0.46 °C
same,thermal shift delta Tm,[6],0.7 °C
same,thermal shift delta Tm,[7],0.53 °C
same,thermal shift delta Tm,[8],0.79 °C
same,thermal shift delta Tm,[9],1.03 °C
same,thermal shift delta Tm,[10],0.16 °C
COc1ccc(-c2nc(N3CCOCC3)c3sc(CN(C)c4ncc(C(=O)NO)cn4)cc3n2)cn1,thermal shift delta Tm,[1],0 °C
same,thermal shift delta Tm,[2],0.02 °C
same,thermal shift delta Tm,[3],-1.81 °C
same,thermal shift delta Tm,[4],0.86 °C
same,thermal shift delta Tm,[5],0.56 °C
same,thermal shift delta Tm,[6],0.42 °C
same,thermal shift delta Tm,[7],-0.08 °C
same,thermal shift delta Tm,[8],0.84 °C
same,thermal shift delta Tm,[9],0.56 °C
same,thermal shift delta Tm,[10],0.26 °C
Cc1nc2c(-c3cnc(N)nc3)nc(N3CCOCC3)nc2n1C(C)C,thermal shift delta Tm,[1],0.5 °C
same,thermal shift delta Tm,[2],2.64 °C
same,thermal shift delta Tm,[3],0.17 °C
same,thermal shift delta Tm,[4],0.5 °C
same,thermal shift delta Tm,[5],0.32 °C
same,thermal shift delta Tm,[9],1.35 °C
same,thermal shift delta Tm,[10],-0.09 °C
CN1CC[C@H](c2c(O)cc(O)c3c(=O)cc(-c4ccccc4Cl)oc23)[C@H](O)C1 [Flavopiridol HCl],thermal shift delta Tm,[1],0.77 °C
same,thermal shift delta Tm,[2],4.9 °C
same,thermal shift delta Tm,[3],0.91 °C
same,thermal shift delta Tm,[4],0.55 °C
same,thermal shift delta Tm,[5],0.9 °C
same,thermal shift delta Tm,[6],0.71 °C
same,thermal shift delta Tm,[7],3.57 °C
same,thermal shift delta Tm,[8],1.71 °C
same,thermal shift delta Tm,[9],0.71 °C
same,thermal shift delta Tm,[10],0.03 °C
